# High-throughput results deposited in PubChem by National Center for Advancing Translational Sciences (NCATS).
# The list is not random: actives were taken first. Their share in the collection is about 19%.
# HT1080NT lethal – kills 2HG-producing HT-1080-NT fibrosarcoma cells; AID 686970; 360,000 compounds, 1.6% hits; HT-1080-NT fibrosarcoma viability, CellTiter-Glo ATP luminescence, 48 h; Potency, µM (top dose mostly 46.1 µM), inactives show top-dose activity, negative = less viability, actives largely listed as cytotoxic;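 note: NT is the 2HG producing partner of a matched IDH1 knockdown line; potency is the fitted concentration of half-maximal effect; 0% = DMSO-treated cells and -100% = media-only wells without cells; nearly all actives have a fitted effect of over 55% in size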
#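 Viability by CellTiter-Glo luminescence after 48 h compound exposure at 37C of HT-1080-NT cells (750/well, RPMI, 5% FBS). % activity scaled between DMSO wells and medium-only wells, then curve-fitted and categorized by curve class.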
# TDP1 cell noCPT – qHTS for Inhibitors of human tyrosyl-DNA phosphodiesterase 1 (TDP1): qHTS in cells in absence of CPT. DT40 Tdp1-/- hTDP1 cells, no CPT, ATP luminescence, 48 h. Potency, µM (series often up to 46.2 µM), without a hit: at the highest dose activity change, negative = growth inhibition, actives largely listed as inhibitors. 420,000 compounds, 15% hits. AID 686978, 2013; note: potency is the fitted concentration of half-maximal effect; nearly all actives have a fitted effect of over 55% in size
#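 Chicken DT40 Tdp1-/- cells stably complemented with human TDP1 were seeded at 400 cells/well with DMSO in place of 20 nM camptothecin. After compound pinning, cells grew at least 48 hr at 37 °C; viability read by CellTiter-Glo luminescence.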
# IL-1B inflam inh – inhibitors of inflammasome signaling (IL-1 beta secretion). THP-1 LPS/ATP IL-1B secretion, AlphaLISA, 16 h; active compounds read low. activity change, % at 57.5 µM. 360,000 compounds, 4.7% hits; in the data active = activity change below about -50%; inconclusive = mostly about -30% to -49%
#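 Secreted IL-1B measured by AlphaLISA bead assay after 16 h compound exposure of THP-1 cells; compounds (final up to 57.5 uM) added 1 h before LPS (250 ng/mL) and ATP (1.25 mM) stimulation; lower signal means less secretion.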
# TDP1 cell CPT – growth inhibition of DT40 Tdp1-/-;hTDP1 cells with camptothecin (screen for TDP1 inhibitors); chicken DT40 Tdp1-/-;hTDP1 cells + 20 nM CPT, ATP luminescence, 48 h; Potency, µM (series often up to 46.2 µM), for the others: top-dose activity change, negative = growth inhibition, most hits filed as inhibitors; 420,000 compounds, 12% hits; AID 686979; note: potency is the fitted concentration of half-maximal effect; nearly all actives have a fitted effect of over 55% in size
#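 Chicken DT40 Tdp1-/- cells stably complemented with human TDP1 were seeded at 400 cells/well in medium containing 20 nM camptothecin, exposed to pin-transferred compounds, and grown at 37 °C for at least 48 hr. Viability was read as ATP luminescence.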
# HT1080 IDH1KD tx – HT-1080 IDH1 knockdown cell toxicity (counter line); HT-1080 IDH1 knockdown viability, ATP luminescence, 48 h; Potency, µM (titrated, usually from 46.1 µM), for inactives: top-dose activity, negative = toxicity, actives largely listed as cytotoxic; 360,000 compounds, 2% hits; AID 686971;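 note: potency is the fitted concentration of half-maximal effect; 0% = DMSO wells and -100% = cell-free medium wells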
#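 Assay cells: HT-1080 with IDH1 knockdown, 750 per well, RPMI/5% FBS. Exposure: 48 h at 37 °C following 2 h pre-incubation. Read: CellTiter-Glo luminescence; fitted concentration-response, curve class assigned.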
# Numbers without * were called inactive; ? = inconclusive; . = no result shown; [ ] = dose if it differs, or a comment. Unless noted, calls come from the whole dose curve; as a rule, active = well fitted curve in the direction sought with a large enough effect; inconclusive = small, poorly fitted or top-dose-only effect, or another doubt; inactive = no such curve, though single readings can be large; an effect the other way counts as inactive or inconclusive. Unless noted, % is set by controls: 0 for no effect and ±100 for the full control effect.
SMILES,HT1080NT lethal,TDP1 cell noCPT,IL-1B inflam inh,TDP1 cell CPT,HT1080 IDH1KD tx
NC1=NC[C@@H](Cc2ccc(O)cc2)N1CCC12CC3CC(CC(C3)C1)C2,-7%,21µM*,-6,21µM*,-10%
N#C/C(C(=O)Nc1ccc(Cl)cc1)=C(/S)Nc1ccccc1,?,12µM*,?,15µM*,?
NN/C(=C\[N+](=O)[O-])Nc1ccccc1,-2%,21µM*,14,?,2%
CCCC(O)(c1ccc(OC)cc1)C(CN1CCOCC1)c1ccccc1 (configuration not stated),-6%,?,-5,?,-13%
O=C1/C(=C/c2cccnc2)CCC/C1=C\c1cccnc1,?,2.1µM*,-107*,2.1µM*,?
CCN(CC)S(=O)(=O)c1ccc(NC(=S)Nc2ccc(F)cc2)cc1,1%,?,26,?,0%
CCCCn1c(C(C)NC(=O)CCC)nc2ccccc21 (configuration not stated),1%,18µM*,30,?,5%
Cc1c(C(=O)NCc2cccs2)oc2ccc(Br)cc12,-2%,-17%,-17,6%,-16%
O=C(Nc1ccc2nc3n(c(=O)c2c1)CCCC3)c1cccc([N+](=O)[O-])c1,11%,-12%,-6,9%,2%
CC(=O)Nc1ccc2c(c1)nc(CCNC(=O)c1ccco1)n2C,9%,10%,-6,-4%,21%
COc1ccc(NC(=O)[C@@H](NS(=O)(=O)c2cccc(Cl)c2)C(C)C)cc1S(=O)(=O)N1CCOCC1,8%,-17%,-10,-1%,2%
Cc1ccc(/C=C2\SC(=O)N(CCNC(=O)C3CSC4(C)CCC(=O)N34)C2=O)cc1 (configuration not stated),5%,15µM*,?,?,6%
CCOc1ccccc1C(=O)N(Cc1cccs1)c1ccc(Cl)cc1,.,10µM*,.,16µM*,.
COc1ccc(/C=N/S(=O)(=O)c2ccc(C)cc2)cc1,8%,8%,18,1%,11%
Cc1ccccc1C(=O)Nc1ccc(OCc2cc(=O)n3ccccc3n2)cc1,.,3%,.,12%,.
Cn1c2c(c(=O)n(C)c1=O)C(C(F)(F)F)(C(F)(F)F)N=C(c1ccc(Cl)cc1)N2,?,1.3µM*,-2,0.92µM*,7.3µM*
O=C(NNc1nc(Nc2ccccc2)nc(N2CCOCC2)n1)Nc1ccc(Cl)cc1,?,?,21,21µM*,?
CCN(C(=O)CN1C(=O)S/C(=C\c2ccc(Cl)cc2)C1=O)C1CCS(=O)(=O)C1 (configuration not stated),0%,-9%,-13,-30%,0%
Cc1ccc(-c2nc3cc(C)c(Br)c(C)n3c2Cc2ccccc2)cc1,-24%,7.3µM*,24,2.3µM*,-28%
COC(=O)C1=C(C)Nc2nc(SCc3ccccc3)[nH]c(=O)c2C1c1cccs1 (configuration not stated),-3%,-8%,-17,?,-1%
Cc1cc(Cl)ccc1NC(=O)CN1CCC(C(O)(c2ccccc2)c2ccccc2)CC1,?,?,-61*,?,?
Cc1nc(N2CCN(C)CC2)c2c(C)c(C(=O)Nc3ccc(C)c(F)c3)sc2n1,-5%[9.24 µM],?,-60*,16µM*,14µM*
Cc1cc(OCC(=O)N(Cc2ccc(N(C)C)cc2)C2CCS(=O)(=O)C2)cc(C)c1Cl (configuration not stated),.,18µM*,.,?,.
CCOC(=O)C1CCN(c2cc(C)nc3c(-c4ccccc4OC)c(C)nn23)CC1,.,18µM*,.,18µM*,.
Cc1ccc(Cn2c(C3CCCN3c3nc(-c4ccc(F)cc4)cs3)nc3cc(Cl)c(Cl)cc32)cc1 (configuration not stated),-2%,-25%,-7,3%,1%
COc1ccc(Cc2c(-c3ccco3)nc3ccc(Cl)cn23)c(C)c1,-24%,?,-4,?,?
COc1cccc(-c2cc(C(=O)Nc3ccc(N(C)C(C)=O)cc3)c3cc(Br)ccc3n2)c1,-7%,1.8µM*,-1,1.8µM*,-20%
